In PubChem BioAssay (NCI):
This is part of a sample that, as a whole, favours compounds with a hit. Of some 83,000 tested, about 20% had one in any assay.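 Activity criterion: percent growth below 10, measured after cells in 96-well plates were exposed to a single compound concentration for 48 hours.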 Activity calls are given as the source filed them.

Legend:
Test in all cases: NCI-60 one-dose screen, 48 h (100 = growth as untreated, 0 = no growth, -100 = all killed)
Conditions in all cases: 10 µM unless noted
NCI-H23 lung = tested on: NCI-H23 lung
NCI-H226 lung = tested on: NCI-H226 lung
NCI-H322M lung = tested on: NCI-H322M lung
HOP-62 NSCLC = tested on: HOP-62 NSCLC
NCI-H460 lung = tested on: NCI-H460 lung
HOP-92 NSCLC = tested on: HOP-92 NSCLC
NCI-H522 lung = tested on: NCI-H522 lung
A549/ATCC NSCLC = tested on: A549/ATCC NSCLC
COLO 205 colon = tested on: COLO 205 colon
786-0 renal = tested on: 786-0 renal

Measured: growth

Cn1c2ccccc2c2c3c(c4c5ccccc5n(CCCCCC#N)c4c21)C(=O)N(O)C3=O
active: NCI-H23 lung 4.85% | NCI-H460 lung 2.84% | HOP-92 NSCLC -11.2% | NCI-H522 lung -51.9%
inactive: NCI-H226 lung 25.1% | NCI-H322M lung 48.8% | HOP-62 NSCLC 27.2% | A549/ATCC NSCLC 34.2% | COLO 205 colon 62.8%

CCN1CCN(Cc2ccc(NC(=O)Nc3nc4ccc(Oc5ccnc(C(=O)NC)c5)cc4s3)cc2C(F)(F)F)CC1
inactive: NCI-H322M lung 17.1%
active: NCI-H23 lung -12.2% | NCI-H226 lung -1.71% | HOP-62 NSCLC -13% | NCI-H460 lung -66.7% | HOP-92 NSCLC -68.3% | NCI-H522 lung -46.5% | A549/ATCC NSCLC -41.7% | COLO 205 colon -40.5%

O=C1C[C@H](N2C(=O)c3ccccc3S2(=O)=O)C2CO[C@@H]1O2
active: NCI-H522 lung -45.6%
inactive: NCI-H23 lung 89.3% | NCI-H226 lung 96.1% | NCI-H322M lung 103% | HOP-62 NSCLC 92.6% | NCI-H460 lung 103% | HOP-92 NSCLC 98.4% | A549/ATCC NSCLC 89.1% | 786-0 renal 96.9% | COLO 205 colon 64.1%

COc1ccc(Cl)cc1Nc1nc(C(F)(F)F)ccc1C(=O)N/N=C/c1cccnc1
inactive: NCI-H23 lung 41.5% | NCI-H226 lung 51.9% | NCI-H322M lung 59% | HOP-62 NSCLC 54% | NCI-H460 lung 33.6% | HOP-92 NSCLC 56.8% | NCI-H522 lung 29.3% | 786-0 renal 18.7% | COLO 205 colon 44.5%

CN1CCN(Cc2ccc(NC(=O)c3[nH]ncc3Nc3ncnc4[nH]ccc34)cc2)CC1
inactive: HOP-62 NSCLC 14.1% | A549/ATCC NSCLC 11.4%
active: NCI-H23 lung -12.2% | NCI-H226 lung -21.3% | NCI-H322M lung 3.32% | NCI-H460 lung 2.62% | HOP-92 NSCLC -7.91% | NCI-H522 lung 1.39% | COLO 205 colon -51%

COc1ccc(/C=C2\N=C3SC=C(N)N3C2=O)cc1
inactive: NCI-H23 lung 23.6% | NCI-H226 lung 51.6% | NCI-H322M lung 46.6% | HOP-62 NSCLC 40.2% | NCI-H460 lung 17.3% | A549/ATCC NSCLC 32.8% | 786-0 renal 33.2% | COLO 205 colon 12.5%
active: HOP-92 NSCLC -8.02% | NCI-H522 lung -54.5%

O=C1O[C@H]([C@H](O)CO)C(O)=C1O
inactive: NCI-H23 lung 97.7% | NCI-H226 lung 103% | NCI-H322M lung 104% | HOP-62 NSCLC 107% | NCI-H460 lung 104% | HOP-92 NSCLC 109% | NCI-H522 lung 88.4% | A549/ATCC NSCLC 104% | 786-0 renal 103% | COLO 205 colon 107%

CC/C=C\C[C@H](O)C/C=C1/C(=O)C=C[C@@H]1C/C=C\CCCC(=O)NC(C)C
active: NCI-H226 lung -33.5% | HOP-62 NSCLC -16.8% | NCI-H460 lung -4.43% | NCI-H522 lung -35.5% | A549/ATCC NSCLC 2.59% | 786-0 renal 0.451% | COLO 205 colon -41.3%
inactive: NCI-H23 lung 13.4% | NCI-H322M lung 39.9% | HOP-92 NSCLC 65.3%

COc1nc2c(cc1S(=O)(=O)c1ccccc1)CCc1c-2cnn1-c1ccc(Cl)cc1
inactive: NCI-H23 lung 89.5% | NCI-H226 lung 92.1% | NCI-H322M lung 101% | HOP-62 NSCLC 86.5% | NCI-H460 lung 99.2% | HOP-92 NSCLC 80.3% | NCI-H522 lung 81.1% | 786-0 renal 79.5% | COLO 205 colon 118%

CN1CCN(Cc2ccc(NC(=O)c3[nH]ncc3Nc3ncnc4c3CCC4)cc2)CC1
active: NCI-H23 lung 5.19% | NCI-H226 lung 9.05% | NCI-H460 lung 6.72% | HOP-92 NSCLC -33% | COLO 205 colon -37.5%
inactive: NCI-H322M lung 16.5% | HOP-62 NSCLC 22.6% | NCI-H522 lung 13.7% | A549/ATCC NSCLC 17.2%

CN1CCN(Cc2ccc(NC(=O)c3[nH]ncc3Nc3ncnc4sccc34)cc2)CC1
inactive: NCI-H226 lung 10.9% | NCI-H322M lung 21.6% | HOP-62 NSCLC 22.4% | NCI-H522 lung 14% | A549/ATCC NSCLC 13.5%
active: NCI-H23 lung -1.52% | NCI-H460 lung 5.43% | HOP-92 NSCLC -13.3% | COLO 205 colon -8.12%

Cn1c2ccccc2c2c3[nH]c(=O)[nH]c(=O)c3c3c4ccccc4n(C)c3c21
active: HOP-92 NSCLC -4.38%
inactive: NCI-H23 lung 43.3% | NCI-H226 lung 52.6% | NCI-H322M lung 51.4% | HOP-62 NSCLC 38.1% | NCI-H460 lung 20.1% | NCI-H522 lung 20.4% | A549/ATCC NSCLC 24.3% | COLO 205 colon 53.8%

Cc1cc(=O)oc2cc(Oc3nc(-c4cccs4)cn4c(-c5cccs5)cnc34)ccc12
inactive: NCI-H23 lung 56.6% | NCI-H226 lung 83% | NCI-H322M lung 89.4% | HOP-62 NSCLC 59% | NCI-H460 lung 50.5% | NCI-H522 lung 74.6% | A549/ATCC NSCLC 58.5% | COLO 205 colon 75%
active: HOP-92 NSCLC 7.71%

CCNS(=O)(=O)c1ncnc2nc[nH]c12
inactive: NCI-H23 lung 97.1% | NCI-H226 lung 120% | NCI-H322M lung 111% | HOP-62 NSCLC 105% | NCI-H460 lung 104% | HOP-92 NSCLC 98.6% | NCI-H522 lung 88.5% | A549/ATCC NSCLC 119% | 786-0 renal 104% | COLO 205 colon 112%

COc1ccc(CCN2CCCn3c2nc2ccccc2c3=O)cc1
inactive: NCI-H23 lung 32.7% | NCI-H226 lung 37.3% | NCI-H322M lung 45.4% | HOP-62 NSCLC 48.1% | NCI-H460 lung 10.7% | HOP-92 NSCLC 46.5% | NCI-H522 lung 12.2% | A549/ATCC NSCLC 28.6%
active: COLO 205 colon -10.2%

CCCCCCCCCCCCCCCCCCSC1=CC(=O)C(OC)=C(OC)C1=O
inactive: NCI-H23 lung 89.8% | NCI-H226 lung 96.7% | NCI-H322M lung 114% | HOP-62 NSCLC 108% | NCI-H460 lung 105% | HOP-92 NSCLC 56.5% | NCI-H522 lung 94.5% | 786-0 renal 120% | COLO 205 colon 111%

COC(/C=C/c1ccc([N+](=O)[O-])cc1)OC
inactive: NCI-H23 lung 96.5% | NCI-H226 lung 106% | NCI-H322M lung 101% | HOP-62 NSCLC 114% | NCI-H460 lung 112% | HOP-92 NSCLC 85% | NCI-H522 lung 86.9% | A549/ATCC NSCLC 95.4% | COLO 205 colon 110%

CCCCCN(CCCCC)CCC[C@@H](C)[C@H]1CC[C@H]2[C@@H]3[C@H](OCCCN)C[C@@H]4C[C@H](OCCCN)CC[C@]4(C)[C@H]3C[C@H](OCCCN)[C@]12C
inactive: NCI-H23 lung 49.2% | NCI-H226 lung 75.2% | NCI-H322M lung 24.6% | HOP-62 NSCLC 48.3% | NCI-H460 lung 45.2% | HOP-92 NSCLC 50% | NCI-H522 lung 28.8% | 786-0 renal 61.1% | COLO 205 colon 52.1%

COc1ccc(-c2cn3c(-c4ccc(OC)cc4)cnc3c(Oc3ccc4c(C)cc(=O)oc4c3)n2)cc1
inactive: NCI-H23 lung 33% | NCI-H226 lung 70.7% | NCI-H322M lung 82% | HOP-62 NSCLC 40.9% | NCI-H460 lung 26.4% | NCI-H522 lung 39.6% | A549/ATCC NSCLC 16.5% | COLO 205 colon 56.1%
active: HOP-92 NSCLC -13.6%

C=C1CC2(OC1=O)C(=O)Nc1ccccc12 (centres undefined)
active: HOP-92 NSCLC 9.19% | NCI-H522 lung -45.7%
inactive: NCI-H23 lung 67.7% | NCI-H226 lung 72.9% | NCI-H322M lung 93.8% | HOP-62 NSCLC 108% | NCI-H460 lung 77.8% | A549/ATCC NSCLC 100% | 786-0 renal 76.2% | COLO 205 colon 10.3%

CN(CC(=O)N(Cc1ccc(C2CCCCC2)cc1)c1ccc(C(=O)NO)cc1)S(=O)(=O)c1c(F)c(F)c(F)c(F)c1F
inactive: NCI-H23 lung 53.9% | NCI-H226 lung 100% | NCI-H322M lung 90% | HOP-62 NSCLC 103% | NCI-H460 lung 99.5% | HOP-92 NSCLC 95% | NCI-H522 lung 45.3% | A549/ATCC NSCLC 102% | COLO 205 colon 67.9%

Cc1nc2sc(C(=O)Nc3cccc4c3OCCO4)c(N)c2cc1C(C)O (centres undefined)
inactive: NCI-H23 lung 57.6% | NCI-H226 lung 50.2% | NCI-H322M lung 62.8% | NCI-H460 lung 15.8% | HOP-92 NSCLC 49.6% | 786-0 renal 43.2%
active: HOP-62 NSCLC -3.21% | NCI-H522 lung -29.3% | COLO 205 colon 5.86%

Cn1c2ccccc2c2c3c(c4c5ccccc5[nH]c4c21)C(=O)N(N)C3=O
inactive: NCI-H23 lung 46.1% | NCI-H226 lung 53.4% | NCI-H322M lung 85.1% | HOP-62 NSCLC 44.3% | NCI-H460 lung 17.5% | HOP-92 NSCLC 80% | NCI-H522 lung 50.2% | A549/ATCC NSCLC 66.4% | COLO 205 colon 56.8%

O=C(O)c1ccc(=O)[nH]n1
inactive: NCI-H23 lung 103% | NCI-H226 lung 107% | NCI-H322M lung 117% | HOP-62 NSCLC 111% | NCI-H460 lung 112% | HOP-92 NSCLC 87.9% | NCI-H522 lung 106% | A549/ATCC NSCLC 116% | 786-0 renal 116% | COLO 205 colon 111%

O=C(CNC1C2CC3CC(C2)CC1C3)Sc1nnc2sc3ccccc3n12 (centres undefined)
inactive: NCI-H23 lung 95% | NCI-H226 lung 91.3% | NCI-H322M lung 113% | HOP-62 NSCLC 104% | NCI-H460 lung 97.9% | HOP-92 NSCLC 46.2% | NCI-H522 lung 96.4% | A549/ATCC NSCLC 108% | COLO 205 colon 106%

CCCCCCCCCCCCCC(=O)C(C)N (centres undefined)
active: NCI-H460 lung 4.75% | HOP-92 NSCLC 8.22% | NCI-H522 lung 0.193%
inactive: NCI-H23 lung 51.6% | NCI-H226 lung 87.9% | NCI-H322M lung 53.5% | HOP-62 NSCLC 22.3% | 786-0 renal 71.3% | COLO 205 colon 15.9%

CNc1cc2nc3cc(NC)c(C)cc3cc2cc1C
active: NCI-H460 lung -85.8% | NCI-H522 lung -2.17% | COLO 205 colon -39.1%
inactive: NCI-H23 lung 13.3% | NCI-H226 lung 26.4% | NCI-H322M lung 12.5% | HOP-62 NSCLC 10.7% | HOP-92 NSCLC 11.7% | 786-0 renal 12.9%

Clc1cccc(Nc2nc(Nc3cnc4ccccc4c3)c3[nH]cnc3n2)c1
active: HOP-92 NSCLC 7.57%
inactive: NCI-H23 lung 84.3% | NCI-H226 lung 72.3% | NCI-H322M lung 89.1% | HOP-62 NSCLC 59.9% | NCI-H460 lung 61.1% | A549/ATCC NSCLC 74.4% | 786-0 renal 109% | COLO 205 colon 79.8%
